Source: PubChem
Most compounds without a hit are left out; they make up all but 27% or so of the library.
PTK2B oligo ant: Pyk2 (human) oligomerization antagonism; 99,000 tested, 0.83% active; Q293 cells, Pyk2 FERM NanoBiT luminescence; stronger effect = lower value; Q14289; z-score (the deposit names both 25 µM and 10 µM);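 active = Z-score of -3 or lower, scaled per plate to the spread of control and sample wells; inactive = z-score above -3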;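 also: negative z-score means lost luminescence so less FERM oligomerization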
CYP2C19 activ: increases human CYP2C19 enzyme activity | P33261 | recombinant CYP2C19, luciferin-H EGE luminescence; stronger effect = higher value; 0 = fully inhibited enzyme, 1 = untreated enzyme | activation factor at 5 µM | 96,000 tested, under 10 active;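 active = activation factor of at least 2 at 5 µM in the primary screen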;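 also: 0 = wells with 2.5 mM tranylcypromine and 1 = vehicle-only wells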
CYP2C9 inh: inhibitors of human CYP2C9; AID 777; CYP2C9 Supersomes, luciferin-H conversion, luminescence; P11712; 96,000 tested, 20% active; inhibition, % at 5 µM;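 active = blocking of liver enzyme CYP2C9 beyond about 50% at 5 µM, limit read from the data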
CYP2C19 inh: blocks human cytochrome P450 2C19 | P33261 | CYP2C19 Supersomes, luciferin-H EGE luminescence, 30 min | inhibition, % at 5 µM | 96,000 tested, 21% active | AID 778;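 active = CYP2C19 inhibition above a set limit at 5 µM in the primary screen, cut at about 50% in these data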;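 also: plate controls were negative control wells for no effect and 2.5 mM tranylcypromine positive control for full effect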
CYP2C9 act: CYP2C9 (human) activation | P11712 | recombinant CYP2C9, luciferin-H conversion, luminescence; stronger effect = higher value; factor 1 = untreated enzyme, 0 = blocked | activation factor at 5 µM | 96,000 tested, 1.4% active | AID 1024;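 active = activation factor of 2 or more for CYP2C9 at a 5 µM dose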;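 also: 0 = sulfaphenazole-blocked wells and 1 = vehicle-only wells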
Cav3 T inh: inhibitors of human Cav3.2 T-type calcium channel; O95180; Cav3.2-expressing cells, Fluo-4 calcium fluorescence FDSS; stronger effect = lower value; B-score at 10 µM; 100,000 tested, 4% active; AID 449739;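 active = single-dose well whose peak fluorescence ratio is a statistical outlier from its plate by either plate-standardised score or position-corrected B-score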
Active calls of the source: *; / = no result given.

SMILES | PTK2B oligo ant | CYP2C19 activ | CYP2C9 inh | CYP2C19 inh | CYP2C9 act | Cav3 T inh
COc1ncnc2sc(-c3ccccc3)cc12 | 1.1 | 0.2 | 20 | 76* | 0.8 | -0.016
CCOC(=O)CNC(=O)Nc1cc(C(C)(C)C)nn1-c1ccccc1 | 0.17 | 0.7 | 28 | 30 | 0.7 | -0.014
CCOC(=O)c1c(C)[nH]c2cc(Br)c(OC)cc12 | -1.4 | 0.6 | 40 | 41 | 0.6 | -0.42
Cn1cc(S(=O)(=O)NCc2ccco2)c(=O)n(C)c1=O | / | 1 | -16 | 2 | 1.2 | -0.16
C=C(C)c1cccc(C(C)(C)NC(=O)Nn2cnnc2)c1 | 0.89 | 0.3 | 50* | 73* | 0.5 | -0.71
O=[N+]([O-])c1ccc(CSc2nnc(-c3cnccn3)o2)cc1 | -0.59 | 0.1 | 31 | 90* | 0.7 | -0.24
Cc1[nH]nc2c1C(c1ccc(F)cc1)C(C#N)=C(N)O2 (stereo unspecified) | -0.65 | 0.5 | 33 | 48 | 0.7 | 0.043
COc1ccccc1N1CCN(S(=O)(=O)c2ccc(Br)s2)CC1 | -0.73 | 0.7 | 29 | 29 | 0.7 | -1.5
CCN1CCN(C(=O)c2cc3sccc3n2CC(=O)c2ccccc2)CC1 | -1.5 | 0.4 | 42 | 59* | 0.6 | 1.1
CCCCN1C(=O)C2NN=C(C(=O)OC)C2C1=O (stereo unspecified) | 1.4 | 0.6 | -6 | 44 | 1.1 | 0.53
COc1cccc(CN2C(=O)C3CCCN3c3ccc(S(=O)(=O)N4CCOCC4)cc32)c1 (stereo unspecified) | / | 0.7 | 62* | 27 | 0.4 | -0.76
Cc1ccc(C)n1-c1ccc(N2CCOCC2)c(Br)c1 | -0.52 | 0.9 | 6 | 14 | 0.9 | -3.4
O=c1oc2c3c4c(cc2c(C(F)(F)F)c1CCN1CCOCC1)CCCN4CCC3 | -0.48 | 0.9 | -38 | 5 | 1.4 | -6.6*
CN1/C(=N\O)c2cccc3cccc1c23 | -0.48 | 0.3 | -77 | 70* | 1.8 | -4.4*
CC[C@@H]1CC=C[C@H]2[C@H]1C(=O)N(Cc1ccccc1)[C@H]2c1ccc2ccccc2c1 | / | / | / | / | / | -2.6
CC1=C(n2nnc3ccccc32)C(c2ccccc2)C(C#N)=C(N)O1 (stereo unspecified) | -0.34 | 0.7 | 26 | 30 | 0.7 | 0.066
COc1ccccc1NC(=O)Cn1nc(-c2ccc(Cl)cc2)c2ccccc2c1=O | 0.56 | 0.6 | 70* | 41 | 0.3 | -4.7*
CC(=O)NC1=NN(C(C)=O)C(c2cccs2)S1 (stereo unspecified) | -0.18 | / | / | / | / | -1.1
Cc1ccc(SCCNC(=O)c2ccc(C)c(S(=O)(=O)Nc3cccc(C)c3)c2)cc1 | -1.6 | 0.4 | 71* | 62* | 0.3 | -4.6*
Cc1ccc(-c2nc(-c3cccnc3)no2)c(C)c1 | -0.22 | 0.5 | 14 | 52* | 0.9 | 1
Cc1c(Cl)c(C(=O)NNC(=S)Nc2ccccc2)nn1C | 3.3 | 0.2 | 21 | 78* | 0.8 | /
CCC1(C)Cc2c(sc3nc(SCC(=O)O)[nH]c(=O)c23)CO1 (stereo unspecified) | 1.1 | 0.9 | -2 | 10 | 1 | 0.72
Cn1cc(SCC(=O)N2CCCc3ccccc32)c2ccccc21 | / | 0 | 18 | 98* | 0.8 | -3.8
CC(C)NC(=O)c1cc(-c2ccc(Br)cc2)on1 | -0.62 | 1.1 | 3 | -9 | 1 | 1.3
O=S(=O)(Cc1cc(Cl)nc(-c2ccccc2)n1)c1ccccc1 | 1.2 | 0.1 | -38 | 92* | 1.4 | -1.2
SMILES | PTK2B oligo ant | CYP2C19 activ | CYP2C9 inh | CYP2C19 inh | CYP2C9 act | Cav3 T inh
COC(=O)C1=C(C(=O)OC)C2(OC1c1ccccc1C)C(=O)c1ccccc1C2=O (stereo unspecified) | 1.2 | / | / | / | / | 0.12
CCNC(=O)COn1c(SCC(=O)NCC)nc2ccccc2c1=O | -0.42 | 0.8 | 16 | 24 | 0.8 | 1.2
COc1ccc(NC(=O)CSc2nnc(-c3cccnc3)n2Cc2ccco2)c(OC)c1 | -1.5 | 0.6 | 49 | 37 | 0.5 | 0.33
COC(=O)COc1ccc(S(=O)(=O)Nc2ccc(NC(C)=O)cc2)cc1C | 1.4 | 0.2 | 32 | 76* | 0.7 | 0.086
O=C(Nc1ccccc1Cl)O/N=C/c1ccncc1 | 1.1 | / | / | / | / | -1.9
CN(C(=O)Nc1ccc(Cl)cc1Cl)[C@H]1c2cc(Br)ccc2OC[C@H]1CO | -0.03 | 0.6 | 87* | 41 | 0.1 | -2.5
O=C(O)CC(O)(CC(=O)O)C(=O)O | / | / | / | / | / | 0.26
O=C(C1COc2ccccc2O1)N1CCc2ccccc2C1 (stereo unspecified) | 0.24 | / | / | / | / | -1.6
CN(CC(=O)NCc1ccncc1)S(=O)(=O)c1ccc(F)cc1 | 0.33 | 0.1 | 82* | 91* | 0.2 | 1.6
CCC(=O)Nc1ccc(-c2nc(-c3ccccc3)n(CC(=O)N3CCCCC3)n2)cc1 | -0.16 | 0.9 | 35 | 7 | 0.7 | 0.0048
CC1(C)CC2(CC(c3cccs3)c3cc(Cl)c(O)cc3O2)NC(=S)N1 (stereo unspecified) | -1.8 | 0.9 | 19 | 8 | 0.8 | /
COC(=O)c1oc2ccc(Br)cc2c1NC(=O)CCN1CCOCC1 | 0.34 | 0.6 | 55* | 45 | 0.4 | 0.36
Clc1ccc(SCc2cc(-c3ccc(Cl)cc3)on2)cc1 | 0.75 | 1 | 20 | 2 | 0.8 | -1.4
NC12CC3CC(C1)CC(CO)(C3)O2 | 0.55 | 0.9 | 11 | 11 | 0.9 | 0.16
COCCn1c(SCC(=O)NCC2CCCO2)nc2c(c1=O)SC(C)C2 (stereo unspecified) | / | 1 | -2 | -4 | 1 | 1.4
COc1ccc(C(=O)Nc2ccc(S(=O)(=O)N3CCCC3)cc2)c(OC)c1 | -0.1 | 1 | 32 | -1 | 0.7 | 0.76
CCn1c(SCC(=O)NC(C)(C)C)nnc1-c1ccccn1 | 0.78 | 0.3 | 23 | 73* | 0.8 | -0.38
CSc1nnc(-c2sc(-c3ccccc3)nc2C)n1C | -0.05 | 0.6 | 72* | 42 | 0.3 | -0.009
COc1cc(C2C(C#N)=C(N)Oc3cc(O)ccc32)cc2c1OCO2 (stereo unspecified) | -1.4 | 0.1 | 91* | 93* | 0.1 | -3.7
CCOc1ccccc1NC(=O)NS(=O)(=O)c1ccc(C)cc1 | 0 | 0.8 | 91* | 20 | 0.1 | -0.13
CC(=O)OC1CCC2(C)C(COc3ccc4ccc(=O)oc4c3)C(C)(O)CCC2C1(C)C (stereo unspecified) | -3.3* | 0.8 | 53* | 21 | 0.5 | -3.4
C=CCn1c(Cc2cccs2)nnc1SCC(=O)Nc1ccc(OC)c(OC)c1 | 0.63 | 0.8 | 9 | 16 | 0.9 | 0.19
CCN(CC)CCCN(Cc1cc2cc3c(cc2[nH]c1=O)OCO3)C(=O)Nc1ccccc1OC | -0.38 | 0.9 | 0 | 10 | 1 | 0.87
CCCC(=O)c1c(C)c2ccccc2n1C | 0.13 | 0.6 | -11 | 35 | 1.1 | -0.37
CC(=O)C(=Nc1ccccc1Cl)NNc1ccc(Cl)cc1 | -0.45 | / | / | / | / | -1.8
